Assay outcomes (PubChem BioAssay)
Compounds with a hit are over-represented: about 19% of the library has one in this group of screens.
HepG2 tox = kills HepG2 cells in TGF-b inhibitor counter-screen; HepG2 CAGA-GFP viability, ATP luminescence, 18 h; Potency, µM (highest dose often 46.1 µM), for the others: at the top dose activity change, negative = cytotoxicity, actives largely listed as cytotoxic; actives 0.76% (n = 410,000); note: potency is the fitted concentration of half-maximal effect
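CellTiter-Glo luminescence gave cytotoxicity after 18 hours at 37 degrees C. The cells were HepG2 CAGA-GFP in 1% FBS DMEM, stimulated with 500 pg/mL TGF-beta after compound addition. %Activity was normalised to no-cell wells (complete cell-killing) and DMSO (no toxicity), and curves were fitted and classified.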
DT40 TDP1 no CPT = qHTS for Inhibitors of human tyrosyl-DNA phosphodiesterase 1 (TDP1): qHTS in cells in absence of CPT; DT40 Tdp1-/- hTDP1 cells, no CPT, ATP luminescence, 48 h; Potency, µM (doses to about 46.2 µM), for the others: at the top dose activity change, negative = growth inhibition, hits mostly inhibitors; actives 15% (n = 420,000); note: potency is the fitted concentration of half-maximal effect; % is set by controls: 0 for no effect and ±100 for the full control effect; nearly all actives have a fitted effect of over 55% in size
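Growth kinetics read by CellTiter-Glo luminescence after ≥48 hr at 37 °C. Cells: DT40 Tdp1-/- stably carrying human TDP1, 400 per well, compound exposure in the absence of CPT (DMSO vehicle).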
TGFb inhibitor = blocks TGF-b signaling; HepG2 CAGA-GFP TGF-b/SMAD3 reporter, GFP fluorescence, 18 h; TGF-beta stimulated, 500 pg/mL final; Potency, µM (highest dose often 46.1 µM), without a hit: at the highest dose activity, negative = inhibition, hits mostly inhibitors; actives 1.2% (n = 410,000); note: potency is the fitted concentration of half-maximal effect; % is set by controls: 0 for no effect and ±100 for the full control effect; nearly all actives have a fitted effect of over 65% in size
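Read-out: total well GFP (ex488/em500-530) summed from mean per-cell fluorescence. Cells: HEPG2 CAGA-GFP, 1% FBS DMEM, 18 h at 37 degrees C with 500 pg/mL final TGF-beta. Unstimulated wells served as the full-inhibition control; stimulated DMSO wells = 0%.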
TDP1 cell CPT = growth inhibition of DT40 Tdp1-/-;hTDP1 cells with camptothecin (screen for TDP1 inhibitors); chicken DT40 Tdp1-/-;hTDP1 cells + 20 nM CPT, ATP luminescence, 48 h; Potency, µM (titrated, usually from 46.2 µM), for the others: at the top dose activity change, negative = growth inhibition, usual class: inhibitors; actives 12% (n = 420,000); AID 686979; note: potency is the fitted concentration of half-maximal effect; % is set by controls: 0 for no effect and ±100 for the full control effect; nearly all actives have a fitted effect of over 55% in size
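Cell growth measured by CellTiter-Glo luminescence after a minimum 48 h, 37 C compound exposure with 20 nM CPT in Tdp1-knockout DT40 cells stably expressing hTDP1, seeded 400/well; qHTS titration format.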
TDP1 inh = TDP1 (human) enzyme inhibition. Q9NUW8. recombinant TDP1, AlphaScreen DNA substrate cleavage. Potency, µM (top dose mostly 130 µM), for the others: at the highest dose activity change, negative = inhibition, hits mostly inhibitors. actives 0.28% (n = 350,000). AID 485290; note: potency is the fitted concentration of half-maximal effect; % is set by controls: 0 for no effect and ±100 for the full control effect; nearly all actives have a fitted effect of over 40% in size
Target sequence (Q9NUW8 whole entry, looked up): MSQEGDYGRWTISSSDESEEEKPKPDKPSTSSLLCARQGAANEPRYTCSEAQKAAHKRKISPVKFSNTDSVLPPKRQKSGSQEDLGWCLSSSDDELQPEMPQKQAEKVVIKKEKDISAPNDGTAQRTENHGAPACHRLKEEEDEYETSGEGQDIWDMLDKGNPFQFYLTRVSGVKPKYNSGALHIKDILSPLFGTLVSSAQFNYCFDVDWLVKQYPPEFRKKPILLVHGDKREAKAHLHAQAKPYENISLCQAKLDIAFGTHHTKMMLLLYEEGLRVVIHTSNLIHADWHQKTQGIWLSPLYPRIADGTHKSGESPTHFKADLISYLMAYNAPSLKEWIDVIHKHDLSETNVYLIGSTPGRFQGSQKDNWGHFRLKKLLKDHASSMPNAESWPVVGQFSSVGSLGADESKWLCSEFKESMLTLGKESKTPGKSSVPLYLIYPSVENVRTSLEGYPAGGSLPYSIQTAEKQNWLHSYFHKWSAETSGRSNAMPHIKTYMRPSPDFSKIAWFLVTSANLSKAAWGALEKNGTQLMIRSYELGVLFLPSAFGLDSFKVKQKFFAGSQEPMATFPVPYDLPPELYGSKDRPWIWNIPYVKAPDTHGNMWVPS
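Tdp1 1 nM final; 15 min RT w/ cpd; substrate 15 nM, 5 min; beads 10 ug/ml, 10 min; AlphaScreen read. Neg ctrl: no enzyme.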
IL-1B inflam inh = inflammasome signaling inhibition, IL-1 beta readout. THP-1 LPS/ATP IL-1B secretion, AlphaLISA, 16 h; hits give low values. activity change, % at 57.5 µM. actives 4.7% (n = 360,000). AID 743279; in the data active = activity change below about -50%; inconclusive = mostly about -30% to -49%; note: % is set by controls: 0 for no effect and ±100 for the full control effect
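THP-1 cells pretreated 1 hr with compounds (up to 57.5 uM final), then stimulated with LPS (250 ng/mL final) plus ATP (1.25 mM final); secreted IL-1B measured by AlphaLISA after 16 hr, decreased signal indicating inhibition.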
Starred values were filed as active, the others as inactive; i = inactive; ? = inconclusive; . = not tested or not shown; ! = not active in a repeat; [ ] = dose if it differs, or a comment. Unless noted, calls come from the whole dose curve; as a rule, active = well fitted curve in the direction sought with a large enough effect; inconclusive = small, poorly fitted or top-dose-only effect, or another doubt; inactive = no such curve, though single readings can be large; an effect the other way counts as inactive or inconclusive.

SMILES | HepG2 tox | DT40 TDP1 no CPT | TGFb inhibitor | TDP1 cell CPT | TDP1 inh | IL-1B inflam inh
Cc1ccc(N(CC(=O)NCCc2ccccc2C)S(=O)(=O)N(C)C)cc1 | -5% | ? | -2% | -20% | 4% | .
COc1ccc(-c2c(N)nnc3c2[nH]c2ccccc23)cc1OC | 7% | 21µM* | 40% | ? | 3% | -64*
CCn1c(=O)cc(OCC(=O)N2CCN(c3ccc(F)cc3)CC2)c2ccccc21 | -11% | 15µM* | ? | 23µM* | 6% | 0
Cc1cccc(NC(=O)C(=O)NCC(c2cccnc2)N2CCc3ccccc32)c1C (centres undefined) | -23% | 23µM* | ? | 18µM* | -1% | .
Cc1ccc(-c2csc3ncnc(N4CCc5ccccc5C4)c23)cc1 | 25% | 21µM* | -2% | ? | 4% | 36
CN1C[C@@H]2[C@@H]3C(=O)N(C)C(=O)[C@@H]3[C@](C)(C1=O)N2C(=O)c1ccc(Br)cc1 | 1% | 4% | -26% | -14% | . | 19
Cc1ccc(NC(=O)c2c(C(F)(F)F)nn(C)c2SCc2cccc(C(F)(F)F)c2)cc1C | -12% | 4.1µM* | -17% | 7.3µM* | -1% | -21
CCn1c(SCc2nc(-c3ccc(Cl)cc3)no2)nnc1-c1ccco1 | -22% | 21µM* | 4% | ? | 4% | ?
C=CCn1c(=O)c2ccc(C(=O)NCc3ccccc3)cc2n(Cc2cccc(Cl)c2)c1=O | -21% | 13µM* | -4% | ? | -3% | -13
O=S(=O)(c1ccccc1)N1CCC2(CCCN(c3cccc(-c4ccccc4)c3)C2)CC1 | . | -29% | . | 5% | . | .
Cc1ccc(-n2cc(-c3ccccc3)nc2S(=O)(=O)CC(=O)Nc2ccc(F)cc2)cc1 | -40% | ? | ? | 23µM* | 6% | .
O=C(Nc1nc2ccccc2[nH]1)Nc1ccccc1F | -45% | ? | -4% | -11% | 10% | -8
CSc1ccccc1NC(=O)C1(C)CCN1C(=O)Cc1ccc(Cl)cc1Cl (centres undefined) | 1% | ? | 9% | ? | . | 0
Cc1ccc2c(c1)N(CCCC(=O)Nc1cccc(C(F)(F)F)c1)C(=O)CO2 | -7% | 16µM* | 3% | ? | -1% | -12
O=C(NCc1ccc(F)cc1)c1cc(S(=O)(=O)N2CCCCC2)ccc1N1CCOCC1 | -21% | ? | 1% | ? | 0%[56.1 µM] | 31
CCCCCCSc1cc(-c2nc3ccc(C)cn3c2NCc2ccccc2)ccc1OC | -16% | 9.2µM* | ? | 23µM* | 1% | -51*!
COc1cccc(C(O)c2nc(-c3ccccc3C)cs2)c1 (centres undefined) | -27% | 18µM* | -7% | ? | . | 22
O=C(CCCN1C(=O)/C(=C/c2ccccc2Cl)SC1=S)NNC(=O)c1ccncc1 | 35% | ? | 30% | ? | 6% | ?
COc1ccccc1NC(=O)CSc1nnc2c(n1)[nH]c1ccccc12 | -16% | ? | 2% | ? | . | .
CC1(C(=O)Nc2cccc(C(F)(F)F)c2)Cc2c(-c3ccccc3)ccnc2O1 (centres undefined) | -36% | ? | ? | ? | . | 13
O=C1NC[C@H](c2ccccc2)N1 | . | . | . | . | 1% | .
